High-throughput results (PubChem)
ELG1 DNA repair: inhibitors of ELG1-dependent DNA repair in HEK293T cells. HEK293T ELG1-luciferase reporter, luminescence, 16 h; DNA damage induced by 5-fluorouridine. Potency, µM (series often up to 46.1 µM), for inactives: top-dose activity change, negative = inhibition, hits mostly inhibitors. 330,000 compounds, 2.3% hits. AID 504467; also: potency is read from the fitted curve at half-maximal effect; nearly all actives have a fitted effect of over 55% in size
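Overnight (16 hr) co-exposure of 2,000 cells/well to 5-fluorouridine and compound at 37 °C preceded detection. Luciferase was quantified via ONE-Glo luminescence; loss of signal denotes inhibition.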
IL-1B inflam inh: inflammasome signaling inhibition, IL-1 beta readout; THP-1 LPS/ATP IL-1B secretion, AlphaLISA, 16 h; stronger effect = lower value; activity change, % at 57.5 µM; 360,000 compounds, 4.7% hits; AID 743279; in the data active = activity change below about -50%; inconclusive = mostly about -30% to -49%
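Secreted IL-1B measured by AlphaLISA bead assay after 16 h compound exposure of THP-1 cells; compounds (final up to 57.5 uM) added 1 h before LPS (250 ng/mL) and ATP (1.25 mM) stimulation; lower signal means less secretion.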
DT40 TDP1 no CPT: qHTS for Inhibitors of human tyrosyl-DNA phosphodiesterase 1 (TDP1): qHTS in cells in absence of CPT; Potency, µM (titrated, usually from 46.2 µM), without a hit: at the highest dose activity change, negative = growth inhibition, actives largely listed as inhibitors; 420,000 compounds, 15% hits; DT40 Tdp1-/- hTDP1 cells, no CPT, ATP luminescence, 48 h; also: potency is read from the fitted curve at half-maximal effect; nearly all actives have a fitted effect of over 55% in size
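Luminescent ATP content (CellTiter-Glo) served as the growth readout. Knockout chicken DT40 cells expressing human TDP1 were exposed to compounds without camptothecin for a minimum 48 hr at 37 °C.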
TDP1 inh: inhibitors of human tyrosyl-DNA phosphodiesterase TDP1. Q9NUW8. recombinant TDP1, AlphaScreen DNA substrate cleavage. Potency, µM (top dose mostly 130 µM), inactives show at the highest dose activity change, negative = inhibition, actives largely listed as inhibitors. 350,000 compounds, 0.28% hits. AID 485290; also: potency is read from the fitted curve at half-maximal effect; nearly all actives have a fitted effect of over 40% in size
Target sequence (Q9NUW8 whole entry, looked up): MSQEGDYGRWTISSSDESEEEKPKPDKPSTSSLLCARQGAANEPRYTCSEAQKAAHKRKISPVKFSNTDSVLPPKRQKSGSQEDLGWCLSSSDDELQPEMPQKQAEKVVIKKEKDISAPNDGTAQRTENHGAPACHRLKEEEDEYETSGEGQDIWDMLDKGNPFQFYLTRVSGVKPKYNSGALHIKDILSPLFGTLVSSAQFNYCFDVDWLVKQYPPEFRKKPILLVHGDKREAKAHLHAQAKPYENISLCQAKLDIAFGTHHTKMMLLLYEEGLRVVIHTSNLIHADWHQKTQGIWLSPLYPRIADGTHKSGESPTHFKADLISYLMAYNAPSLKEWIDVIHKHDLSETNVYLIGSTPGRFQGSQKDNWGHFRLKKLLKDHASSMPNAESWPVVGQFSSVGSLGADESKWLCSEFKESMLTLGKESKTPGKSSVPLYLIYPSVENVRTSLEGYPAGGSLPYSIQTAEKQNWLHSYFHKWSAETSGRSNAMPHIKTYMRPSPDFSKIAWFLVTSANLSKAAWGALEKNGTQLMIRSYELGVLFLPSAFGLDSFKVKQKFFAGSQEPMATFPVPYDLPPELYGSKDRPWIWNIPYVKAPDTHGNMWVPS
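AlphaScreen read-out: signal falls as enzyme removes the 3' tyrosine-FITC from a 5'-biotinylated DNA oligo (15 nM, 5 min, RT). Enzyme was E. coli-made recombinant Tdp1 at 1 nM, exposed to compound for 15 min beforehand; beads 10 ug/ml, 10 min.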
TDP1 cell CPT: DT40-hTDP1 cell growth loss with CPT; Potency, µM (top dose mostly 46.2 µM), for inactives: top-dose activity change, negative = growth inhibition, actives largely listed as inhibitors; chicken DT40 Tdp1-/-;hTDP1 cells + 20 nM CPT, ATP luminescence, 48 h; 420,000 compounds, 12% hits; AID 686979; also: potency is read from the fitted curve at half-maximal effect; nearly all actives have a fitted effect of over 55% in size
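Chicken DT40 Tdp1-/- cells stably complemented with human TDP1 were seeded at 400 cells/well in medium containing 20 nM camptothecin, exposed to pin-transferred compounds, and grown at 37 °C for at least 48 hr. Viability was read as ATP luminescence.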
Giardia killer: Giardia lamblia killing; Giardia lamblia trophozoite viability; activity change, % at 7.66 µM, hits read low; 340,000 compounds, 0.15% hits; in the data active = activity change below about -80%; inconclusive = between about -30% and that limit;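 also: parasites exposed to compound for two days anaerobically before the ATP read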
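Luminescence from cellular ATP indicates surviving trophozoites (100 cells/well) following 48 hrs anaerobic compound treatment at 37 deg C; signal develops 15-30 min at room temperature.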
* = called active by the depositor; ? = inconclusive; · = not tested or not shown; [ ] = another dose, or the depositor's remark. An excerpt weighted towards active compounds, which were near 19% of everything screened. Unless noted, calls follow the shape of the dose curve; as a rule, active = well fitted curve in the direction sought with a large enough effect; inconclusive = small, poorly fitted or top-dose-only effect, or another doubt; inactive = no such curve, though single readings can be large; an effect the other way counts as inactive or inconclusive. % is scaled to controls: 0 for no effect and ±100 for the full control effect.

SMILES	ELG1 DNA repair	IL-1B inflam inh	DT40 TDP1 no CPT	TDP1 inh	TDP1 cell CPT	Giardia killer
CCn1c(NC(=O)/C=C/c2ccc(F)cc2)nc2ccccc21	?	48.4	23.1µM*	?	?	2.7
Cc1cccc(NC(=O)c2oc3ccccc3c2NC(=O)c2cc(=O)c3ccccc3o2)c1	·	·	0.2%	0.0%	-8.1%	·
CCCCC/C=C\C/C=C\C/C=C\CCCCCCC(=O)NCC(=O)O	·	·	·	7.5%	·	·
COc1ccc(CN2C(=O)N(c3ccccc3)C(=O)C2c2ccccc2)cc1COc1ccc(NC(C)=O)cc1 (stereo unspecified)	·	·	8.91µM*	0.0%	10µM*	6.5
CC1=C(C(=O)OCc2ccccc2)C(c2ccccc2Br)NC(=O)N1 (stereo unspecified)	?	-72.4*	?	·	-2.5%	14.3
CCOC(=O)c1[nH]c(C)c(C(=O)N2CCN(c3ccc(OC)cc3)CC2)c1C	-4.1%	18.9	?	1.2%	-21.1%	14.9
CCOC(=O)c1ccc(NS(=O)(=O)c2cn(C)cn2)cc1	4.9%	-0.4	-16.5%	0.5%	-1.1%	9.0
CCN(CC)S(=O)(=O)c1cccc(NC(=O)C(=O)c2c(-c3ccccc3)cc3ccccn23)c1	16.4µM*	28.9	23.1µM*	-1.1%	?	-26.4
CCOC(=O)c1c(NC(=O)CC)sc(C(C)=O)c1C	-7.6%	-17.9	?	-1.0%	?	-5.2
COC(=O)c1c(C)oc(C)c1S(=O)(=O)Nc1ccccc1	-6.4%	0.8	-26.1%	-7.7%	-9.5%	-6.6
COC(=O)c1ccc(COc2ccccc2/C=C(\C#N)C(=O)Nc2c(C)cc(C)cc2C)cc1	?	-79.4*	10.3µM*	1.4%	8.2µM*	4.6
N#Cc1ccccc1OCC(=O)OCC(=O)NC1CCCC1	5.7%	2.2	-1.1%	-0.7%[56.1 µM]	-0.3%	-5.7
CC(C)OC(=O)CC(=O)CSc1nc2c(cc1C#N)CCC2	?	14.2	8.2µM*	5.3%	?	-21.0
CC(=O)c1ccc(NC(=O)Cn2c(-n3nc(C)cc3C)nc(C)cc2=O)cc1	·	·	18.4µM*	-2.6%	?	·
COc1ccc(C(=O)N2CCC3(CCN(Cc4ccccc4OC)CC3)CC2)cc1	·	·	-15.3%	·	9.3%	·
CCCCN1CC(C)(C)Oc2cccc(F)c2S1(=O)=O	·	-2.0	-25.5%	·	-12.6%	19.9
C[C@H](CO)N1C[C@H](C)[C@@H](CN(C)Cc2ccccc2)Oc2c(NC(=O)Cc3ccccc3)cccc2C1=O	?	-8.8	10.3µM*	3.5%	14.6µM*	-10.8
COc1cccc(-c2nnc3n2N=C(C(C)(C)C)CS3)c1	?	-92.9*	9.2µM*	-1.0%	16.4µM*	3.1
Brc1ccc(CNCCCSc2nnnn2-c2ccccc2)cc1	·	·	16.4µM*	0.5%	?	·
C=CCN(c1ccc(C(=O)NCCCn2ccnc2)cc1)S(C)(=O)=O	10.3%	23.7	24.0%	·	29.5%	8.6
Cc1ccnn1Cc1cc(C(=O)O)c2ccccc2n1	-12.9%	20.2	-21.0%	-2.6%	-2.0%	-12.4
O=C(c1cc(-c2ccncc2)nc2ccc(Br)cc12)N1CCN(c2ccccn2)CC1	·	-0.7	11.6µM*	4.1%	?	-9.8
Cc1nn2c(=O)cc(COC(=O)c3ccc(NC(=O)C4CCCCC4)cc3)nc2s1	·	·	9.2µM*	6.2%	?	·
O=C(CCCc1c[nH]c2ccccc12)NCCc1c[nH]c2ccccc12	-19.7%	?	16.4µM*	-4.0%	?	0.1
CCc1ccc(S(=O)(=O)Nc2ccc3c(c2)sc(=O)n3C)cc1	·	·	14.6µM*	6.5%	20.6µM*	·
SMILES	ELG1 DNA repair	IL-1B inflam inh	DT40 TDP1 no CPT	TDP1 inh	TDP1 cell CPT	Giardia killer
O=C(CN(Cc1ccccc1)C(=O)c1cccc([N+](=O)[O-])c1)Nc1c(Cl)cc(Cl)cc1Cl	-19.1%	-0.7	11.6µM*	0.6%	8.2µM*	2.3
CCNC(=O)C1(C)CCCN(Cc2csc(-c3ccccc3)n2)C1 (stereo unspecified)	·	15.7	?	·	?	·
O=C(NCCCN1CCN(c2cccc(Cl)c2)CC1)Nc1ccccc1C(F)(F)F	·	·	?	-2.5%	14.6µM*	·
CCCOc1cccc(C(=O)N(Cc2cc(OC)c(OC)c(OC)c2)C2CCS(=O)(=O)C2)c1 (stereo unspecified)	·	·	-16.9%	-1.2%	?	·
CC(=O)N1CC(C)Oc2ccc(S(=O)(=O)NC(CC(=O)O)c3ccc(C)cc3C)cc21 (stereo unspecified)	7.7%	5.8	6.4%	2.3%	?	8.0
COc1ccc(NC(=O)/C=C/c2ccc(Br)o2)cn1	?	-12.8	-25.9%	20µM*	-0.2%	13.1
O=C(/C=C/c1ccco1)NCC1(c2ccccc2)CCCC1	-13.3%	-4.4	?	-0.6%	11.6µM*	-5.3
Cc1cc[n+](-c2[nH]c(=O)sc2/C=N/N=C(\[O-])c2ccncc2)cc1C	4.2%	-5.9	14.9%	-11.5%	-6.7%	-5.1
O=C(C[n+]1ccccc1)N/N=C/c1cc(Br)ccc1F	?	0.0	-17.0%	-1.5%	-1.5%	-21.0
COc1ccc(OC)c(S(=O)(=O)n2nc(-c3ccccc3)cc2N)c1	-11.2%	10.4	-24.6%	3.9%	-29.7%	3.4
CCOc1ccc(S(=O)(=O)Nc2cccnc2)cc1	?	0.0	-26.7%	2.1%	-16.1%	13.8
OCCN1CCN(c2nc(N3CCCCC3)nc(N3CCCCC3)n2)CC1	?	-27.9	18.4µM*	-3.4%	?	11.8
CC(C)N(Cc1nc(-c2ccc(Cl)cc2)no1)C(=O)c1ccco1	·	·	23.1µM*	6.9%	?	·
O=C(NCCc1c[nH]c2ccccc12)c1ccc([N+](=O)[O-])o1	·	-87.3*	23.1µM*	·	14.6µM*	·
COc1ccc(CC(=O)NCCc2ccc3c(c2)OCO3)cc1OC	·	0.6	?	·	5.6%	·
